Values joined by “and” are separate entries in the source; they are usually repeats but may differ in a detail not shown here. Identical values can stand only once. Inconclusive results are not listed. Where a call stands in place of a potency, no number is given. Unmarked numbers belong to inactive results. Active and inactive are the calls of the source. The call rests on the fitted dose curve; in most records, active means well fitted cell-killing curve with a large enough effect in the repeat runs; inconclusive means weak or mixed curves, or effect the other way; inactive means flat fitted curve, though single readings scatter.
How the values were obtained:
[1] = cAMP Responsive Elements (CRE) small molecule antagonists, cell-based qHTS assay: qHTS cell viability counter screen (AID 2060913); settings: CRE-bla HEK293T viability, CellTiter-Glo luminescence, 5 h; series mostly up to 92.4 µM; further: nearly all actives have a fitted effect of over 40% in size
Summary of the method: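 CRE-bla HEK293T cells (2,000/well, 18 h) given compound plus NKH477 0.25 uM final for 3 h at 37C; viability counter-screen by CellTiter-Glo luminescence in same wells after 30 min.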

[2] = cAMP Responsive Elements (CRE) small molecule agonists, cell-based qHTS assay: qHTS cell viability counter screen (AID 2060914); settings: CRE-bla HEK293T viability, CellTiter-Glo luminescence, 5 h; series mostly up to 92.4 µM;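 further: viability read after 3 h of compound exposure; nearly all actives have a fitted effect of over 50% in size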
Summary of the method: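 Cells are seeded and incubated 18 h, treated with compounds in DMSO for 3 h, read for the bla reporter, then given CellTiter-Glo; luminescence is measured after 30 min at room temperature.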
Potency means the concentration at half of the fitted maximal effect.

Structure (SMILES) | Potency [1] | Potency [2] | viability change, negative = cytotoxic [1] | activity change, negative = cytotoxicity [2]
c1ccc2c(c1)cc1ccc3cccc4ccc2c1c34 | inactive | inactive |  | 
C[N+]1(C)CCCCC1 | inactive | inactive |  | 
CCCCC(=O)Cl | inactive | inactive |  | 
CCCCSP(=O)(SCCCC)SCCCC | inactive | inactive |  | 
C#CC(O)(C=CCl)CC (stereo not given) | inactive | inactive |  | 
NC(=O)OCCCc1ccccc1 | inactive | inactive |  | 
CCCC1COC(Cn2cncn2)(c2ccc(Cl)cc2Cl)O1 (stereo not given) | inactive | inactive |  | 
CC(C)c1ccc(CO)cc1 | inactive | inactive |  | 
CCCCCCCCCc1ccc(O)cc1 | inactive | inactive |  | 
OCC1CO1 (stereo not given) | inactive | inactive |  | 
Cc1ccc(N)c(C)c1 | inactive | inactive |  | 
CCC[CH2][Sn]([Cl])([Cl])[CH2]CCC | 17.4 µM (active) and 18 µM (active) | 31 µM (active) and 30.6 µM (active) |  | 
O=[N+]([O-])c1cc(C(F)(F)F)c(Cl)c([N+](=O)[O-])c1Nc1ncc(C(F)(F)F)cc1Cl | 30.6 µM (active) | 77 µM (active) |  | 
CCC(C)(C)c1cc(-n2nc3ccccc3n2)c(O)c(C(C)(C)CC)c1 | inactive | inactive |  | 
CCCCn1cc[n+](C)c1 (tested in a mixture with another compound) | inactive | inactive |  | 
O=C(O)[C@H](O)[C@@H](O)C(=O)O | inactive | inactive |  | 
O=C(Cc1ccccc1)OCc1ccccc1 | inactive | inactive |  | 
CCCCCC[n+]1ccccc1 | inactive | inactive |  | 
N#CCCCCC#N | inactive | inactive |  | 
Nc1cnn(-c2ccccc2)c(=O)c1Cl | inactive | inactive |  | 
CCN(CC)C(=O)N[C@@H]1C=C2c3cccc4[nH]cc(c34)C[C@@H]2N(C)C1 | inactive | inactive |  | 
NCCc1cc(O)c(O)cc1O | inactive | inactive |  | 
O=C(N[C@H]1N=C(c2ccccc2F)c2cccc3c2N(CC3)C1=O)c1cc2ccccc2[nH]1 | inactive | inactive |  | 
COC(=O)c1cncn1C(C)c1ccccc1 (stereo not given) | inactive | inactive |  | 

Structure (SMILES) | Potency [1] | Potency [2] | viability change, negative = cytotoxic [1] | activity change, negative = cytotoxicity [2]
CCCN1CCC[C@@H]2Cc3nc(N)ncc3C[C@H]21 | inactive | inactive |  | 
C[C@H]1C(=O)O[C@@H]2CCN3CC=C(COC(=O)[C@](C)(O)[C@]1(C)O)[C@H]23 | inactive | inactive |  | 
CCN(CC)C(=O)/C(Cl)=C(\C)OP(=O)(OC)OC | inactive | inactive |  | 
SCc1ccccc1 | inactive | inactive |  | 
Nc1ccc(Cl)cc1N | inactive | inactive |  | 
CCCCCc1cc(O)cc(O)c1 | inactive | inactive |  | 
NCC1(CC(=O)O)CCCCC1 | inactive | inactive |  | 
CN(C)c1ccc(N(C)C)cc1 | inactive | inactive |  | 
CCN(C)N=O | inactive | inactive |  | 
CCCC[P+](CC)(CCCC)CCCC (tested in a mixture with another compound) | inactive | inactive |  | 
CCC[CH2][Sn]([CH2]CCC)([CH2]CCC)[O][Sn]([CH2]CCC)([CH2]CCC)[CH2]CCC | 1.5 µM (active) | 1.34 µM (active) |  | 
O=C(O)c1ccccc1O | inactive | inactive |  | 
CC(=[OH+])/C=C(/C)[O-].CC(=[OH+])/C=C(\C)[O-].CC(=[OH+])/C=C(\C)[O-].[Al] | inactive | inactive |  | 
CC(C)OC(=S)S | inactive | inactive |  | 
COC(=O)Nc1nc2ccccc2[nH]1 | inactive | inactive |  | 
C[C@]12CC[C@H]3[C@@H](CCC4=CC(=O)CC[C@@]43C)[C@@H]1CC[C@@H]2C(=O)O | inactive | inactive |  | 
BrCCBr | inactive | inactive |  | 
Oc1cc(Cl)ccc1Oc1ccc(Cl)cc1Cl | 44.3 µM (active) | 62.6 µM (active) |  | 
CN(C)[C@@H]1C(=O)C(C(N)=O)=C(O)[C@@]2(O)C(=O)C3=C(O)c4c(O)cccc4[C@@](C)(O)[C@H]3C[C@@H]12 | inactive | inactive |  | 
CN1CCN(C(=O)O[C@H]2c3nccnc3C(=O)N2c2ccc(Cl)cn2)CC1 | inactive | inactive |  | 
O=C(CCl)c1ccc(Cl)cc1Cl | inactive | inactive |  | 
O=C(Cl)OCCOCCOC(=O)Cl | inactive | inactive |  | 
CCN(CC)CCO | inactive | inactive |  | 
CC1(C)C(C=C(Cl)Cl)C1C(=O)OC(C#N)c1ccc(F)c(Oc2ccccc2)c1 (stereo not given) | inactive | inactive |  | 

Structure (SMILES) | Potency [1] | Potency [2] | viability change, negative = cytotoxic [1] | activity change, negative = cytotoxicity [2]
Oc1ccc(C2(c3ccc(O)cc3)CCCCC2)cc1 | inactive | inactive |  | 
C=CC(=O)OCCCCO | inactive | inactive |  | 
CCc1cc2c(s1)-n1c(C)nnc1CN=C2c1ccccc1Cl | inactive | inactive |  | 
CCCCN(CCCC)SN(C)C(=O)Oc1cccc2c1OC(C)(C)C2 | inactive | inactive |  | 
CCC1(c2cccc(O)c2)CCCCN(C)C1 (stereo not given) | inactive | inactive |  | 
CCN(CC)Cc1nccn1-c1ccc([N+](=O)[O-])cc1C(=O)c1ccccc1Cl | inactive | inactive |  | 
O=C1OC(CCN2CCCCC2)OC1(c1ccccc1)c1ccccc1 (stereo not given) | inactive | inactive |  | 
C=CC(=O)OCCN(C)C | inactive | inactive |  | 
O=S(=O)(O)C(F)(F)C(F)(F)C(F)(F)C(F)(F)C(F)(F)C(F)(F)F | inactive | inactive |  | 
CCCCCCCCP(=O)(O)O | inactive | inactive |  | 
COC(=O)C(C)Oc1ccc(Oc2ccc(Cl)cc2Cl)cc1 (stereo not given) | inactive | inactive |  | 
OC(Cc1ccccc1Cl)(Cn1[nH]cnc1=S)C1(Cl)CC1 (stereo not given) | inactive | inactive |  | 
N#Cc1c2ccccc2cc2ccccc12 | inactive | inactive |  | 
CCSC(=O)N(CC)C1CCCCC1 | inactive | inactive |  | 
CC(C)COC(=O)c1ccccc1C(=O)OCC(C)C | inactive | inactive |  | 
O=S(=O)(Cl)Cl | inactive | inactive |  | 
CC(C)(C)C(O)C(Oc1ccc(-c2ccccc2)cc1)n1cncn1 (stereo not given) | inactive | inactive |  | 
CCCCn1cc[n+](C)c1.[Cl][Fe-]([Cl])([Cl])[Cl] | inactive | inactive |  | 
CCc1cccc(C)c1N(C(=O)CCl)[C@@H](C)COC | inactive | inactive |  | 
C=CC(=O)NC(C)(C)CC(C)=O | inactive | inactive |  | 
CCOP(=O)(OCC)Oc1cc(C)nc(C(C)C)n1 | inactive | inactive |  | 
Nc1cc(Cl)ccc1Cl | inactive | inactive |  | 
N=C(N)[Se] | inactive | inactive |  | 
CC(N)=S | inactive | inactive |  | 

Structure (SMILES) | Potency [1] | Potency [2] | viability change, negative = cytotoxic [1] | activity change, negative = cytotoxicity [2]
COP(=S)(OC)Oc1ccc(SC)c(C)c1 | inactive | inactive |  | 
Oc1cccc(Cl)c1 | inactive | inactive |  | 
c1cc(OCC2CO2)ccc1Cc1ccc(OCC2CO2)cc1 (stereo not given) | inactive | inactive |  | 
S=C=NCCc1ccccc1 | inactive | inactive |  | 
Cl/C=C/Cl | inactive | inactive |  | 
CC(C)(C)OOC(=O)c1ccccc1 | inactive | inactive |  | 
CCC(C)c1cc([N+](=O)[O-])cc([N+](=O)[O-])c1OC(=O)C=C(C)C (stereo not given) | inactive | inactive |  | 
[CH3][Hg][Cl] | inactive | inactive |  | 
CNC(=O)O/N=C/C(C)(C)SC | inactive | inactive |  | 
CCN(CC)CCOC(=O)C(O)(c1ccccc1)c1ccccc1 | inactive | inactive |  | 
Clc1ccc(C(Cl)(Cl)Cl)cn1 | inactive | inactive |  | 
N#Cc1cc([N+](=O)[O-])ccc1N | inactive | inactive |  | 
O=c1[nH]c(Cl)c(Cl)cc1Cl | inactive | inactive |  | 
COC(=O)c1ccccc1S(=O)(=O)NC(=O)Nc1nc(C)nc(OC)n1 | inactive | inactive |  | 
CC1=C(C(=O)O)N2C(=O)[C@@H](N)[C@H]2SC1 |  |  | 6.72% [at 18.9 µM] | 16% [at 18.9 µM]
CNN | inactive | inactive |  | 
CC12CC1(C)C(=O)N(c1cc(Cl)cc(Cl)c1)C2=O (stereo not given) | inactive | inactive |  | 
Clc1ccc(Cl)cc1 | inactive | inactive |  | 
Sc1ccccc1Cl | inactive | inactive |  | 
COc1ccc(N)cc1 | inactive | inactive |  | 
CC(C)[C@@H](C(=O)O[C@@H](C#N)c1cccc(Oc2ccccc2)c1)c1ccc(Cl)cc1 | inactive | inactive |  | 
CN(C)C(=S)S | inactive | inactive |  | 
C/C(=N\NC(=O)Nc1cc(F)cc(F)c1)c1ncccc1C(=O)O | inactive | inactive |  | 
ClC1=C(Cl)[C@]2(Cl)[C@@H]3[C@@H](Cl)[C@@H](Cl)C[C@@H]3[C@@]1(Cl)C2(Cl)Cl | inactive | inactive |  | 

Structure (SMILES) | Potency [1] | Potency [2] | viability change, negative = cytotoxic [1] | activity change, negative = cytotoxicity [2]
CCCCCCCC(=O)Cl | inactive | inactive |  | 
CC[C@H](N)c1ccccc1 | inactive | inactive |  | 
CCC1(C2=NCCN2)Cc2ccccc2O1 (stereo not given) | inactive | inactive |  | 
ClSC(Cl)(Cl)Cl | inactive | inactive |  | 
BrC(Br)C(Br)(Br)Br | inactive | inactive |  | 
CCCBr | inactive | inactive |  | 
CCCCOC(=O)c1ccccc1C(=O)O | inactive | inactive |  | 
CC1C(=O)C[C@]2(C(C)C)C[C@H]12 (stereo not given in full) | inactive | inactive |  | 
COP(=S)(OC)SCN1C(=O)c2ccccc2C1=O | inactive | inactive |  | 
C=C1CC[C@@]2(O)[C@H]3Cc4ccc(O)c5c4[C@@]2(CCN3CC2CC2)[C@H]1O5 | inactive | inactive |  | 
NC(=O)CCl | inactive | inactive |  | 
Oc1c(Cl)c(Cl)c(Cl)c(Cl)c1Cl | inactive | inactive |  | 
CNC | inactive | inactive |  | 
CCOC(=O)CC(=O)CCl | inactive | inactive |  | 
CC1=C(C(=O)Nc2ccccc2)SCCO1 | inactive | inactive |  | 
O=S1(=O)OCCO1 | inactive | inactive |  | 
C[C@H](N)[C@H](O)c1ccc(O)c(O)c1 | inactive | inactive |  | 
CC(C(O)c1ccccc1)N(C)C/C=C/c1ccccc1 (stereo not given) | inactive | inactive |  | 
COP(N)(=S)OC | inactive | inactive |  | 
O=NN(CCO)CCO | inactive | inactive |  | 
CCCC(C)(COC(N)=O)COC(=O)NC(C)C (stereo not given) | inactive | inactive |  | 
COc1ccc(OC)c(CC(C)N)c1 (stereo not given) | inactive | inactive |  | 
COc1ccccc1OC | inactive | inactive |  | 
CN(C)CCO | inactive | inactive |  | 
